The entries come from a sample that favours hits as a whole.
TTR transcr act: increases transthyretin transcription | SH-SY5Y TTR promoter Gaussia luciferase, luminescence; 100% = recombinant luciferase protein wells | activation, % at 16.7 µM | 92,000 compounds, 1.3% hits;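 active = activation above the mean of all tested compounds plus 3 SD, cut at about 9.5% in these data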;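 note: cells exposed to compounds for one day before reading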
Large screens that a line does not name were inactive.

CCC(c1nnc(SCC(=O)Nc2ccc(C(N)=O)cc2)n1Cc1ccccc1)N(C)C (centres undefined)	none
COC(=O)[C@]12C[C@H](CC(=O)NCc3cccc(C(F)(F)F)c3)C(=O)N(CCc3ccc(OC)c(OC)c3)C1=C[C@H](C1CCCC1)O[C@@H]2C	none
CNC[C@H]1Oc2ccc(NC(=O)Cc3cn(C)c4ccccc34)cc2CC(=O)N([C@@H](C)CO)C[C@H]1C	TTR transcr act 15
CC(NC(=O)[C@H](C)NC(=O)c1ccco1)c1ccc(S(N)(=O)=O)cc1 (some centres undefined)	none
C=CCN1[C@H](C)COc2cccc(N3CCSCC3)c2S1(=O)=O	none
Cn1c(O)c(N=NC(=N)N)c2ccccc21	TTR transcr act 17
CCN1CCCCC(NC(=O)Cc2ccccc2)C1=O (centres undefined)	none
Cc1cccc(C)c1NC(=O)CN(C)C(=O)c1cccc(S(=O)(=O)N2CCN(c3ccccc3)CC2)c1	none
COc1ccccc1Cc1c(-c2ccccc2)nc2ccc(Br)cn12	none
C[C@H]1CN([C@@H](C)CO)C(=O)Cc2cc(NS(C)(=O)=O)ccc2O[C@@H]1CN(C)Cc1ccc(Cl)c(Cl)c1	TTR transcr act 13
C[C@H](NC(=O)c1nc[nH]c1C(=O)NCC(=O)OCc1ccccc1)c1ccccc1	none
C[C@@H]1CCCCCCCCC(=O)OCCN(C(=O)OC(C)(C)C)[C@H](C)CCCCCCCCC(=O)OCCN(C(=O)OC(C)(C)C)[C@H](C)CCCCCCCCC(=O)OCCN(C(=O)OC(C)(C)C)[C@H](C)CCCCCCCCC(=O)OCCN1C(=O)OC(C)(C)C	TTR transcr act 19
CCOCCCNCC(=O)Nc1ccccc1N1CCOCC1	TTR transcr act 21
COc1cccc(NC(=O)Nc2nc3ncccn3c2-c2ccc(C(F)(F)F)cc2)c1	none
O=C(c1cccs1)C1CCN(c2ncnc3sccc23)CC1	none
C[C@H]1[C@@H](OC(=O)N2CCCC2)CC[C@@]23CCCN2C(=O)CCC[C@@H]13	none
C[C@@H](O[Si](c1ccccc1)(c1ccccc1)C(C)(C)C)[C@H]1C(=O)N[C@H](Cc2cn(S(=O)(=O)c3ccccc3)c3ccccc23)C(=O)N1C	none
Cc1ccccc1CN1CCCCC(NC(=O)Nc2cccc(F)c2)C1=O (centres undefined)	none
Cn1c(N)c(C(=O)CCl)c(=O)n(Cc2ccccc2)c1=O	TTR transcr act 12
CCCn1c(N)c(N(CCOC)C(=O)c2cccc(F)c2)c(=O)[nH]c1=O	none
O=C(COc1ccc(S(=O)(=O)N2CCCC2)cc1Cl)NCc1ccc2c(c1)OCO2	TTR transcr act 14
CC(C)(O)C(O)COc1c2ccoc2cc2oc(=O)ccc12 (centres undefined)	none
FC(F)(F)c1cccc(Cn2ccc3ccc(-c4ccc5ccn(Cc6cccc(C(F)(F)F)c6)c5c4)cc32)c1	none
O=c1c([N+](=O)[O-])c(Cl)c2ccccc2n1Cc1ccccc1	none
COC(=O)c1cc(-c2cc3ccccc3o2)c(=O)n2c1CCC2	none
C=C(Cl)COc1cc(C)cc2oc(=O)cc(CC)c12	none
COc1ccccc1NS(=O)(=O)c1cc(N2Cc3ccccc3C2=N)ccc1N1CCOCC1	none
CCCc1nc2sc3ccccc3c(=O)c2c(=O)n1Cc1ccccc1	none
c1coc(CSc2ncnc3c2oc2ccccc23)c1	none
CN(C)S(=O)(=O)c1cccc(NC(=O)COC(=O)c2c[nH]c(=O)[nH]c2=O)c1	none
CCOc1ccc(NC(=O)C2CCCN(C(=O)NCc3ccccc3)C2)cc1 (centres undefined)	TTR transcr act 11
COC(=O)[C@]12C[C@H](CC(=O)NCc3ccc(C)o3)C(=O)N(Cc3cccc4ccccc34)C1=C[C@H](C(C)C)O[C@@H]2C1CC1	none
CCOC(=O)c1c(C=O)c(C)n(Cc2ccccc2)c1C	TTR transcr act 11
COc1ccc(NC(=O)C(NC(=O)CNC(C)=O)c2ccc(C)cc2)cc1 (centres undefined)	TTR transcr act 29
O=S(=O)(NCc1csc(-c2cccnc2)n1)c1ccc(Br)cc1	none
CCC(c1nnc(SCC(=O)Nc2nnc(-c3ccccc3)o2)n1Cc1ccccc1)N(C)C (centres undefined)	TTR transcr act 28
Cc1ccc(CNC(=O)COC(=O)[C@@H]2CC(O)CN2S(=O)(=O)c2ccc3c(c2)OCCO3)cc1 (some centres undefined)	none
Cn1c(-c2cccc([N+](=O)[O-])c2)cnc1NCc1cccc([N+](=O)[O-])c1	none
O=C(CNC(=O)c1ccccc1)OC1CCCCC1	none
Cc1ccc(S(=O)(=O)NNC(=O)C2CCN(S(=O)(=O)c3ccc(C)cc3)CC2)cc1	none
Cn1cnnc1SCC(=O)Nc1ccccc1	none
O=C(Cn1ccc(C(F)(F)F)n1)N/N=C/c1cccs1	none
Cc1cccc(NC(=O)CN(CC2CCCO2)C(=O)c2cc(S(=O)(=O)N(C)C)ccc2F)c1C (centres undefined)	none
CC(=O)NC1CCCCN(C(C)C)C1=O (centres undefined)	none
CN(C(=O)COC(=O)c1c[nH]c(=O)[nH]c1=O)C1CCCCC1	TTR transcr act 23
COc1cccc(CNC(=O)N2CCN(S(=O)(=O)c3ccc(Cl)cc3)CC2)c1	none
CC(=O)OC12CCCN(C1)/C(=C/c1cccc(Cl)c1)C2 (centres undefined)	none
CCOC(=O)[C@]12CCCC=C1N(CCCOC)C(=O)[C@@H]2CC(=O)N1CCN(C(=O)c2ccco2)CC1	none
c1ccc(NC2=NCCN2CC2CCC2)cc1	none
COC(=O)[C@H]1C[C@]2(C(/C=C(\C)CCC=C(C)C)S(=O)(=O)c3ccccc3)c3ccccc3N[C@H]2N1 (some centres undefined)	none
Cc1ccc(S(=O)(=O)N(C)C[C@@H]2Oc3ccc(NS(=O)(=O)c4ccccc4)cc3CC(=O)N([C@@H](C)CO)C[C@H]2C)cc1	none
CC(C)C[C@H]1CNC(=S)N1CC1CCCN1C[C@H](CC(C)C)N1C[C@H](Cc2ccc(O)cc2)N(CC2CCCCC2)C1=S (some centres undefined)	none
COc1ccc(OC)c(CN2C(=O)CSCC2(C)c2nnnn2C2CCCC2)c1 (centres undefined)	none
Cc1nn2c(N3CCN(C(=O)c4ccco4)CC3)cc(C(C)(C)C)nc2c1-c1ccccc1	TTR transcr act 10
CCCC[C@H]1C2CC(OC(=O)NCCCC(=O)OCC)C(C2)[C@H]2CCCCN21 (some centres undefined)	none
O=C(OCc1cn(Cc2ccc(F)cc2F)nn1)N1CCOCC1	none
O=C(OCC#CCSc1nnc(-c2cccc3ccccc23)o1)c1ccc(SC(F)(F)F)cc1	none
CN(C)[C@H]1CCN(c2ccc3c(c2)O[C@H]2CCN(C2)S3(=O)=O)C1	none
CCn1c(CCNC(=O)c2ccc(Cl)cc2Cl)n[nH]c1=S	none
CC(C)CNC(=O)OCc1cn(Cc2cccc(C(F)(F)F)c2)nn1	none
Cc1ccc(C)c(S(=O)(=O)Nc2nc(C)c(C(=O)Nc3ccccc3)s2)c1	none
C=CCCC1CN(Cc2ccc(OC)cc2)S(=O)(=O)c2c(F)cccc2O1 (centres undefined)	none
O=C(Nc1ccccc1)N(CCc1nc2ccccc2[nH]1)C1CCCC1	none
CCOC(=O)[C@@]12CCC3=C1N(CCC3)C(=O)[C@H](CC(=O)NCC13CC4CC(CC(C4)C1)C3)C2	none
COC[C@@H]1CCCN1c1cccc2c1S(=O)(=O)N(C1CC1)CCCO2	none
